Assay results reported in PubChem BioAssay (Tox21).
Results filed as inconclusive are left out. A call without a number means that no potency is given here. Values without a mark were called inactive. Activity calls are given as the source filed them. Calls come from the whole dose curve.

assay: cAMP Responsive Elements (CRE) small molecule agonists, cell-based qHTS assay (AID 1963590); details: CRE-bla HEK293T, beta-lactamase FRET ratio, 3 h; series mostly up to 92.4 µM; activation: at the top concentration
Text: U.S. Tox21 Program National Center for Advancing Translational Sciences [NCATS] Division of Preclinical Innovation [DPI] U.S. Environmental Protection Agency [EPA] National Institutes of Environmental Health Sciences [NIEHS] National Toxicology Program [NTP] U.S. Food and Drug Administration [FDA] Tox21 Assay Overview: CREB (cyclic-AMP Responsive Element Binding Protein) is a cellular transcription factor. It binds to certain DNA sequences called cAMP Responsive Elements (CRE) and regulates the transcription of the genes. […] This cell line can be used to find agonists/antagonists of the cyclic AMP signaling pathway. The activation of the report gene under culture conditions can be detected by fluorescence intensity. This cell line has been used to screen the Tox21 10K compound library to identify agonists that induce oxidative stress.
Tox21 Assay Protocol Summary: CRE-bla Hek 293T cells were suspended in assay medium (DMEM containing 10% dialyzed FBS, 0.1 mM NEAA, 1 mM sodium pyruvate and 25 mM HEPES) and dispensed at 2,000 cells/5 uL /well into 1536-well black wall/clear bottom plates using a Multidrop Combi (ThermoFisher Scientific, Waltham, MA) dispenser. After the assay plates were incubated at 37 C/5% CO2 for 18 hrs, 23 nL of compounds dissolved in DMSO, positive controls or DMSO only was transferred to the assay plate by a pintool workstation (Kalypsys, San Diego, CA). After the plates were incubated at 37 C/5% CO2 for 3 hrs, 1 uL of LiveBLAzer B/G FRET substrate (Invitrogen, Carlsbad, CA) was added to each well using Bioraptr Flying Reagent Dispenser (FRD, Aurora Discovery, San Diego, CA). The plates were incubated at room temperature for 2 h.

Row | SMILES | Potency | activation
1 | CN(C)CCC(c1ccccc1)c1ccccn1 (stereo not given) | inactive | 
2 | O=C=Nc1ccc(Cc2ccc(N=C=O)cc2)cc1 | inactive | 
3 | Cc1ccc(N)c(S(=O)(=O)O)c1 | inactive | 
4 | OC[C@@H](O)[C@@H](O)[C@H](O)[C@H](O)CO | inactive | 
5 | C/C=C/C=C/C(=O)O | inactive | 
6 | Cc1ccc(C(C)C)cc1 | inactive | 
7 | CN(N=O)C(=O)N[C@@H]1[C@@H](O)[C@H](O)[C@@H](CO)O[C@@H]1O | inactive | 
8 | OCCO | inactive | 
9 | NC(=O)NC(N)=O | inactive | 
10 | CCCCNC(=O)NS(=O)(=O)c1ccc(N)cc1 | inactive | 
11 | COCC(=O)O | inactive | 
12 | CCN(CC)CCOC(=O)c1ccc(N)cc1 | inactive | 
13 | CC(=O)Nc1cccc(O)c1 | inactive | 
14 | Cc1cccc(C(=O)O)c1 | inactive | 
15 | CCCCOC(=O)CCCCCCCCC(=O)OCCCC | inactive | 
16 | CC(=O)Nc1c(I)c(NC(C)=O)c(I)c(C(=O)O)c1I | inactive | 
17 | CCCCC(C=O)CC (stereo not given) | inactive | 
18 | Cc1ccc(O)cc1 | inactive | 
19 | CCCCCCC(C)(C)S | inactive | 
20 | O=c1ccc2ccccc2o1 | inactive | 

Row | SMILES | Potency | activation
21 | O=C(Cl)c1c(Cl)c(Cl)c(C(=O)Cl)c(Cl)c1Cl | inactive | 
22 | C=C(C)CNCC | inactive | 
23 | CC(=O)OC/C=C(C)/C=C/C=C(C)/C=C/C1=C(C)CCCC1(C)C |  | 0.333% [at 42.5 µM]
24 | CC1=C(C)S(=O)(=O)CCS1(=O)=O | inactive | 
25 | CCCCCCO | inactive | 
26 | c1ccc(Oc2ccccc2)cc1 | inactive | 
27 | O=C(CC(C(=O)OC1CCCCC1)S(=O)(=O)O)OC1CCCCC1 (stereo not given) | inactive | 
28 | CC(C)c1ccc(C(C)C)cc1 | inactive | 
29 | O=C(O)c1ccccc1 | inactive | 
30 | O=C(O)C1=NN(c2ccc(S(=O)(=O)O)cc2)C(=O)C1 | inactive | 
31 | CCC(=O)/C=C/C1C(C)=CCCC1(C)C (stereo not given) | inactive | 
32 | O=c1[nH]cnc2c1ncn2[C@H]1CC[C@@H](CO)O1 | inactive | 
33 | C/C=C/c1ccc(OC)cc1 | inactive | 
34 | Nc1ccc(S(=O)(=O)c2ccc(N)cc2)cc1 | inactive | 
35 | NS(=O)(=O)O | inactive | 
36 | CCCCOCCOCCSC#N | inactive | 
37 | Brc1nc2ccccc2s1 | inactive | 
38 | C=Cc1cccc(C)c1 | inactive | 
39 | C/C=C/c1ccc(OCC)c(O)c1 | inactive | 
40 | CC(C)(CO)COC(=O)C(C)(C)CO | inactive | 
